Bioassay records as filed in PubChem BioAssay.
Rows were chosen to be rich in hits. Some 3.6% of all compounds tested hit in one or more screens of this group.
HSF-1 act – increases HSF-1 driven luciferase reporter signal; NIH3T3-HGL HSF-1 luciferase reporter, MG132, 8 h; 100% = twice DMSO control signal; AID 504408; 300,000 compounds, 1.7% hits; activation, % at 9 µM;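 active = mean replicate activation of at least 50% with a set share of replicates each reaching 50%; inconclusive = only one of those two conditions met; inactive = mean below 50% and too few replicates reaching it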;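 also: 0% = median of the neutral control wells and 100% = twice that signal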
EBV LMP1 NFkB – Epstein-Barr LMP1 NF-kappaB reporter inhibition. 350,000 compounds, 0.69% hits. LMP1-induced NF-kappaB luciferase reporter cells, luminescence. AID 504558. inhibition, % at 12.5 µM; in the data active = inhibition above about 41%; inconclusive = no clear call, values can overlap the other calls;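 also: 0% = neutral control wells and 100% = reference inhibitor control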
TWEAK-Fn14 inh – TWEAK-Fn14 signaling inhibition | TWEAK-stimulated Fn14 reporter cells, luciferase luminescence, 8 h | inhibition, % at 10 µM | 360,000 compounds, 2% hits | AID 1159606; in the data active = inhibition above about 50%
TROY signal inh – blocks TROY-dependent signaling in reporter cells; Q293 LMP1-TROYcd NF-kB luciferase reporter, 4 h; inhibition, % at 10 µM; 360,000 compounds, 0.98% hits;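 active = compounds whose plate-normalised and pattern-corrected inhibition of the luciferase reporter signal at the single screening dose is 50% or more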
HSF1 inhib – HSF1 inhibition; NIH3T3-HGL HSE-luciferase, MG132-induced, luminescence 8 h; stronger effect = lower value; activity change, negative = inhibition, % at 7.5 µM (by protocol); 300,000 compounds, 0.77% hits; AID 2098;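 active = more than half of replicate wells show activity change below -50%, luminescence cut by over half; inconclusive = some wells, but at most half, below -50%; inactive = no replicate well below -50%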;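 also: luciferase reports HSF-1 transcriptional activity via heat shock element; 0% = median of DMSO wells and -100% = zero luminescence signal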
LGR2 antag – blocks bursicon-induced cAMP signaling via Drosophila LGR2; HEK293 LGR2, CRE-luciferase, bursicon-stimulated, 4 h; inhibition, % at 9.99 µM; 380,000 compounds, 0.35% hits; AID 720647;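 active = drop in luminescence signal, shown as inhibition above about 50% in the replicate tests, limit read from the data, passing the limit was not always enough; inconclusive = probably only some replicates passing the limit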;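 also: agonist challenge used bursicon conditioned medium at about half maximal strength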
Active calls of the source: *.

Screening CCN1CCN(Cc2ccc(NC(=O)c3ccc(C)c(NC(=O)c4ccc5n[nH]nc5c4)c3)cc2C(F)(F)F)CC1 returned HSF-1 act -47.3, EBV LMP1 NFkB 35.7, TWEAK-Fn14 inh -1.8, TROY signal inh -1.2, HSF1 inhib -38.7 and LGR2 antag 8.3.
C[C@H]1CN([C@@H](C)CO)S(=O)(=O)c2ccc(C#CC3CC3)cc2O[C@@H]1CN(C)C(=O)C1CCCCC1 was read as LGR2 antag 12.4.
CC(C)(C)c1ccc(-n2nc(C#N)c(Cl)cc2=O)cc1 was read as HSF-1 act 152.6*, EBV LMP1 NFkB 3.6, TWEAK-Fn14 inh 104.7*, TROY signal inh 89.4*, HSF1 inhib 152.3 and LGR2 antag 100.7*.
OCCC1CN(Cc2cccc(-n3cccn3)c2)CCN1Cc1ccccc1 (stereo unspecified) was read as HSF-1 act -67.3, EBV LMP1 NFkB -5.4, TWEAK-Fn14 inh -14.6, TROY signal inh 0.9, HSF1 inhib -64.8* and LGR2 antag 3.1.
Screening Cc1ccc(S(=O)(=O)NCC[C@@H]2CC[C@H](NC(=O)CC3CC3)[C@@H](CO)O2)cc1 returned LGR2 antag -18.1.
CCOc1c(C)cc(S(=O)(=O)NCc2cccnc2)c(C)c1C was read as HSF-1 act -66.0, EBV LMP1 NFkB 3.2, TWEAK-Fn14 inh 2.9, TROY signal inh 2.5, HSF1 inhib -56.1* and LGR2 antag 11.1.
For CCNC(=O)C[C@H]1CC[C@H]2[C@@H](COc3ccc(NC(=O)c4ccc(F)cc4)cc3C(=O)N2C)O1 the results were LGR2 antag -0.9.
For O=C(O)c1ccc(/C=N/NC(=O)c2ccc3c(c2)OCCO3)cc1 the results were HSF-1 act -10.9, EBV LMP1 NFkB -0.2, TWEAK-Fn14 inh 6.3, TROY signal inh -16.8, HSF1 inhib -18.8 and LGR2 antag 23.5.
`CCCNC(=O)COc1coc(CN2CCN(c3ccccc3OC)CC2)cc1=O` gave HSF-1 act -79.8, EBV LMP1 NFkB 2.6, TWEAK-Fn14 inh -6.7, TROY signal inh 4.0, HSF1 inhib -72.5* and LGR2 antag -19.0.
COc1ccc(NC(=O)C2CCCN2S(=O)(=O)c2ccc(Cl)cc2)cc1 (stereo unspecified) was read as HSF-1 act 4.9, EBV LMP1 NFkB -3.8, TWEAK-Fn14 inh 77.2*, TROY signal inh -3.6, HSF1 inhib 2.0 and LGR2 antag -22.4.
`CC(=O)c1cc2c(C)c(C(=O)c3ccccc3)oc2cc1O` gave HSF-1 act 29.9, EBV LMP1 NFkB -5.6, TWEAK-Fn14 inh 54.6*, TROY signal inh 38.1, HSF1 inhib 7.3 and LGR2 antag 20.8.
Screening CCOc1ccc(N2CC(=O)SC2=S)cc1 returned HSF-1 act 4.4, EBV LMP1 NFkB 0.1, TWEAK-Fn14 inh 46.0, TROY signal inh 29.3, HSF1 inhib -3.4 and LGR2 antag 15.9.
`O=C1NC(=S)S/C1=C\C=C\c1ccc([N+](=O)[O-])o1` gave EBV LMP1 NFkB -47.6, TWEAK-Fn14 inh 50.1*, TROY signal inh -27.1 and LGR2 antag 19.6.
For Cc1ccc(C(=O)NCCc2cccs2)cc1 the results were HSF-1 act -34.1, EBV LMP1 NFkB 63.6*, TWEAK-Fn14 inh 84.9*, TROY signal inh 69.1*, HSF1 inhib -23.4 and LGR2 antag 75.4*.
For Cc1ccc(OCC(=O)Nc2c[nH]c(=O)[nH]c2=O)cc1C the results were HSF-1 act -63.7, EBV LMP1 NFkB -4.6, TWEAK-Fn14 inh -21.1, TROY signal inh 1.7, HSF1 inhib -52.3* and LGR2 antag 4.7.
Screening C[C@@H]1CN([C@@H](C)CO)C(=O)c2cc(NC(=O)Nc3ccc(C(F)(F)F)cc3)ccc2O[C@@H](C)CCCCO[C@H]1CN(C)Cc1ccccc1 returned LGR2 antag 0.2.
Screening Cc1ccc2c(c1)Cc1nc3ccccc3nc1-2 returned HSF-1 act 20.7, EBV LMP1 NFkB 36.2, TWEAK-Fn14 inh 70.3*, TROY signal inh -36.2, HSF1 inhib 7.0 and LGR2 antag -51.8.
CCOC(=O)c1c(NC(=O)Cn2cnc([N+](=O)[O-])n2)sc2c1CCCC2 was read as HSF-1 act 10.3, EBV LMP1 NFkB -2.5, TWEAK-Fn14 inh 8.7, TROY signal inh 16.4 and HSF1 inhib 3.0.
Screening CCS(=O)(=O)c1nc(S(=O)(=O)c2ccc(C)cc2)c(N2CCCC(C)C2)s1 (stereo unspecified) returned HSF-1 act 12.5, EBV LMP1 NFkB 2.3, TWEAK-Fn14 inh 25.8, TROY signal inh 7.3, HSF1 inhib -4.8 and LGR2 antag 13.0.
For CC(C)NC(=O)Nc1ccc2c(c1)CC(=O)N([C@@H](C)CO)C[C@H](C)[C@H](CN(C)C)O2 the results were LGR2 antag -17.2.
C[C@@H]1CN([C@H](C)CO)C(=O)c2cc(NC(=O)c3ccncc3)ccc2O[C@@H](C)CCCCO[C@H]1CN(C)Cc1ccc(C(=O)O)cc1 was read as LGR2 antag -0.4.
`C[C@H]1CN([C@@H](C)CO)C(=O)c2cc(NC(=O)CCCCCC(=O)Nc3ccccc3N)ccc2O[C@H]1CN(C)S(=O)(=O)c1ccccc1` gave LGR2 antag -9.1.
Cc1nc(CN2CCN(Cc3nc(C(c4ccccc4)c4ccccc4)no3)CC2)cs1 was read as HSF-1 act 68.6*, EBV LMP1 NFkB -5.1, TWEAK-Fn14 inh -5.4, TROY signal inh 18.6, HSF1 inhib 28.7 and LGR2 antag 7.9.
Screening CCc1oc2ccccc2c1C(=O)c1cc(Br)c(O)c(Br)c1 returned HSF-1 act -20.4, EBV LMP1 NFkB 12.1, TWEAK-Fn14 inh -29.1, TROY signal inh 51.9*, HSF1 inhib -1.5 and LGR2 antag 38.5.
`CC(C)Cc1ccc(-c2cc3nc(NCCc4ccc(S(N)(=O)=O)cc4)ccn3n2)cc1` gave TWEAK-Fn14 inh 54.4*, TROY signal inh 3.4 and LGR2 antag 16.9.
`Oc1ccc(CN2CCc3ccccc3C2)c2cccnc12` gave HSF-1 act -11.8, EBV LMP1 NFkB 82.2*, TWEAK-Fn14 inh -11.0, TROY signal inh -17.8 and HSF1 inhib -22.6.
CCc1ccc(OCCOCCN2CCN(C)CC2)cc1 was read as HSF-1 act -9.3, EBV LMP1 NFkB -10.1, TWEAK-Fn14 inh -15.6, TROY signal inh -6.2, HSF1 inhib -6.0 and LGR2 antag 3.3.
For CC1CCN(C(=O)/C(=C\c2cccs2)NC(=O)c2ccccc2)CC1 the results were HSF-1 act -4.5, EBV LMP1 NFkB 52.8*, TWEAK-Fn14 inh -5.3, TROY signal inh -27.7, HSF1 inhib 10.4 and LGR2 antag 44.1.
Screening c1ccc(-c2csc3ncnc(NCC4COc5ccccc5O4)c23)cc1 (stereo unspecified) returned HSF-1 act -13.7, EBV LMP1 NFkB 34.5, TWEAK-Fn14 inh 90.8*, TROY signal inh 59.4*, HSF1 inhib -11.5 and LGR2 antag 16.1.
`CCCn1c(C)cc(C(=O)Cn2nnc3ccccc3c2=O)c1C` gave HSF-1 act 46.9, EBV LMP1 NFkB -26.9, TWEAK-Fn14 inh 33.0, TROY signal inh 17.3, HSF1 inhib 24.8 and LGR2 antag -2.4.
Screening OC(CSc1ccccc1Cl)CN1CCN(c2ccccc2F)CC1 (stereo unspecified) returned HSF-1 act 4.2, EBV LMP1 NFkB 0.5, TWEAK-Fn14 inh 31.6, TROY signal inh 63.5*, HSF1 inhib -8.0 and LGR2 antag -6.4.
